High-throughput results (PubChem)
LRH-1 inv ag: inverse agonists of human LRH-1 (NR5A2); HEK293T StAR-luciferase reporter, LRH-1 transfected, 24 h; inhibition, % at 3.6 µM; 0.13% of 360,000 active;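 active = inhibition above the mean inhibition of all tested compounds plus 3 SD, cut at about 73% in these data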;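 also: 0% = DMSO wells and 100% = reporter-only cells lacking LRH-1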
NR2F2 inh: NR2F2 (human) inhibition, primary screen; P24468; HEK293T NGFI-A luciferase reporter, luminescence; inhibition, % at 8.6 µM; 0.7% of 370,000 active; AID 686940;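 active = inhibition above a per-plate cutoff, mean inhibition of test wells between control levels plus 3 SD, cut at about 38% in these data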;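 also: cells cotransfected with COUP-TFII expression vector driving the NGFI-A reporter; 0% = median of COUP-TF2 test wells and 100% = reporter-only cells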
NCOA1 inh: inhibitors of human steroid receptor coactivator 1 (SRC1); Q15788; HEK293 GAL4-SRC1 luciferase reporter, luminescence; inhibition, % at 3.6 µM; 0.12% of 360,000 active; AID 588354;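 active = inhibition above the campaign mean plus 3 SD, with each screening campaign given its own cutoff, cut at about 60% in these data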;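 also: 0% = DMSO treated cells and 100% = gossypol at 36 µM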
Target sequence (Q15788 whole entry, looked up, the tested form may be a part): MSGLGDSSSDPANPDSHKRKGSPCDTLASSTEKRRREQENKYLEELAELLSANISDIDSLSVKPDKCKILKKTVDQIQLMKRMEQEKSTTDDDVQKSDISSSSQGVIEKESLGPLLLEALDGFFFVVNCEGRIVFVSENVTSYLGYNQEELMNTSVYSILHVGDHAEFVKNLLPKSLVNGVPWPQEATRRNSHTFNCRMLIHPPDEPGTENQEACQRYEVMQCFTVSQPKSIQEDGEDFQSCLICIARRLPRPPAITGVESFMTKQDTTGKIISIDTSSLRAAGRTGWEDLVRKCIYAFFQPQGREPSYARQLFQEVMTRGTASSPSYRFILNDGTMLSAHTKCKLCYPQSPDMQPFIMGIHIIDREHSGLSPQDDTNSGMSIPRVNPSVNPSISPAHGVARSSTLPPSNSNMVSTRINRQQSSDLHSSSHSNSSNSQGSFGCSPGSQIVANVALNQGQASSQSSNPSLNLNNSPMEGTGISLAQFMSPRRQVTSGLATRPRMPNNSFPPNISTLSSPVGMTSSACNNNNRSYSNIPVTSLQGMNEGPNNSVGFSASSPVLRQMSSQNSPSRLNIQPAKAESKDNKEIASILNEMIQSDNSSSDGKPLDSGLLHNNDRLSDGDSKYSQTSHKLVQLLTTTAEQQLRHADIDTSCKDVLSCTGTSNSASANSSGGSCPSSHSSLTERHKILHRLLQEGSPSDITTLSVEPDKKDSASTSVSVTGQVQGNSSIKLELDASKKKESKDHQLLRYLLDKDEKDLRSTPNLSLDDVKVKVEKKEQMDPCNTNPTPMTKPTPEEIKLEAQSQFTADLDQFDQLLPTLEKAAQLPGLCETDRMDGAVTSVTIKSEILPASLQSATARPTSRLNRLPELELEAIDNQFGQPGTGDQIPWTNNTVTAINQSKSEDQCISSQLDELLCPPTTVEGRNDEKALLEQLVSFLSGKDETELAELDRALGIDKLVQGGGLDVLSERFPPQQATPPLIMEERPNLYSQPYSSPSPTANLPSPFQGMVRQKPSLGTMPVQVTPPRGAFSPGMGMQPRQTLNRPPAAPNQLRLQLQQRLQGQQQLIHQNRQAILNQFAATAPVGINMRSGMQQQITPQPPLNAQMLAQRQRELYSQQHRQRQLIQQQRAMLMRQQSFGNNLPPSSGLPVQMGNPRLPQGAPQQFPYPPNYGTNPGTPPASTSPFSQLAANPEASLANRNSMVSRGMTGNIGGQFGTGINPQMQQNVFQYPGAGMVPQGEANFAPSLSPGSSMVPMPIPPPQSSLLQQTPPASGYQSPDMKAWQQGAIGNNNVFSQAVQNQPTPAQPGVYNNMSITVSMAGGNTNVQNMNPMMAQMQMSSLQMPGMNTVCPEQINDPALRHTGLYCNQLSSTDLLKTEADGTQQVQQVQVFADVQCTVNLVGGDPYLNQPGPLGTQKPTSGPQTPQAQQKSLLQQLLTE
SRC2 inh: human SRC2 (NCOA2) inhibition. Q15596. HEK293 GAL4-SRC2 luciferase reporter, luminescence. inhibition, % at 9 µM. 0.17% of 370,000 active;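 active = inhibition above the mean inhibition of all tested compounds plus 3 SD, set per campaign, cut at about 52% in these data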;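 also: 0% = DMSO treated cells and 100% = cells given Gossypol at 36 µM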
Gli-Sufu block: blocks Gli-Sufu signaling in a luciferase reporter | Sufu-KO-LIGHT fibroblasts, Gli luciferase reporter luminescence | inhibition, % at 5 µM | 0.74% of 340,000 active;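 active = inhibition above about 55%, limit read from the data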;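 also: 0% = DMSO-treated cells and 100% = wells with medium but no cells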
SRC3 inh: human NCOA3 inhibition; HEK293 GAL4-SRC3 luciferase reporter, luminescence; inhibition, % at 3.6 µM; 0.17% of 360,000 active; AID 588352;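 active = inhibition above a per-campaign cutoff, the mean of all compounds plus 3 SD, cut at about 60% in these data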;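 also: 0% = DMSO-treated cells and 100% = gossypol-treated cells at 36 µM; higher means less SRC3-driven luciferase light from the GAL4 reporter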
Gli-Sufu confirm: confirmation of Gli-SUFU pathway antagonists; shares compounds with Gli-Sufu block; Sufu-KO-LIGHT cells, Gli luciferase reporter, luminescence; inhibition, % at 5 µM; 40% of 2,500 active; AID 602428;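 active = mean inhibition at 5 µM reaching about 45%, limit read from the data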;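 also: plate controls were DMSO-treated cells for no effect and wells lacking cells for full effect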
Gli cytotox: cytotoxicity counter-screen for Gli-SUFU antagonists; shares compounds with Gli-Sufu block; Sufu-KO-LIGHT cells cytotoxicity, ATP luminescence; cytotoxicity, % at 5 µM; 32% of 2,500 active; AID 651994;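 active = mean cytotoxicity at 5 µM above about 25%, limit read from the data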;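 also: cells exposed to compound overnight for roughly 16 to 18 hours; plate controls were DMSO wells with cells for no effect and medium without cells for full effect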
Wnt3a cs: counter-screen for Gli-SUFU antagonists: Wnt3a reporter inhibition; Wnt-LIGHT cells, Wnt3a-driven luciferase reporter, luminescence; inhibition, % at 6.25 µM; shares compounds with Gli-Sufu block; 20% of 2,500 active;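 active = mean inhibition above about 25%, limit read from the data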
VP16 Luc counter: counter-screen for COUP-TFII antagonists: inhibitors of VP16 | shares compounds with NR2F2 inh | HEK293 Gal4-VP16 luciferase reporter, luminescence | inhibition, % at 8.5 µM | 25% of 2,500 active | AID 687007; in the data active = inhibition above about 13%
COUP-TFII conf: confirmation of human COUP-TFII (NR2F2) inhibitors | HEK293 NGFI-A luciferase reporter, luminescence | 45% of 2,500 active | inhibition, % at 8.5 µM | AID 687008 | shares compounds with NR2F2 inh;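 active = mean inhibition over three repeats above a set limit taken from the earlier primary screen, cut at about 38% in these data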;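 also: 100% = cells given the luciferase reporter alone without the COUP-TF2 vector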
Active calls of the source: *; . = no result shown; ! = a repeat was not active. The list is not random: actives were taken first. Their share in the collection is about 1.3%.

SMILES	LRH-1 inv ag	NR2F2 inh	NCOA1 inh	SRC2 inh	Gli-Sufu block	SRC3 inh	Gli-Sufu confirm	Gli cytotox	Wnt3a cs	VP16 Luc counter	COUP-TFII conf
Cc1ccc(S(=O)(=O)N2CCSC2)cc1C	6	-9	0	-22	56*	25	13	8	12	.	.
COc1ccc(-c2c[n+]3c(n2-c2ccccc2)SCC3)cc1	25	57*	26	14	76*	39	80*	25*	42*	10	29
CC1CN(CCOc2cccc(Oc3ccccc3)c2)CC(C)O1 (stereo not drawn)	-8	13	-30	20	52	4	14	14	-9	.	.
CCCc1ccc(-c2ccc(/C=C/C(=O)O)cc2)nc1	78*	98*	71*	88*	71*	65*	69*	56*	91*	91*	102*
COC(=O)C1=C(C)N(Cc2ccc(C(F)(F)F)cc2)C(=NCc2ccc(C(F)(F)F)cc2)NC1c1ccc(F)cc1 (stereo not drawn)	.	-14	.	-7	.	.	.	.	.	.	.
Cc1ccc(NCSc2ccc(Cl)cc2)cc1	-98	-17	-57	-36	-44	-68	.	.	.	.	.
Cc1nc2ccccc2c2oc(C(=O)N3CCN(C4CCCCC4)CC3)cc12	-41	42*	-7	-1	55	2	46*	12	-15	-7	11
CN(C(=O)COC(=O)/C=C/c1ccc2ccccc2n1)C1CCS(=O)(=O)C1 (stereo not drawn)	-6	0	-23	20	6	11	.	.	.	.	.
COc1cccc(CC(=O)NC2CCCN(Cc3ccc(Cl)cc3)C2)c1 (stereo not drawn)	10	12	-16	-6	23	-3	.	.	.	.	.
CC(C)(C)OC(=O)NCCCCCNC(=O)c1nc[nH]c1C(=O)NCCCCCNC(=O)OC(C)(C)C	34	55*	32	34	55*	52	30	2	-26	2	33
CC(C)n1cnc2c(Nc3ccc(F)c(Cl)c3)nc(NCCO)nc21	9	-1	-15	-46	14	-7	.	.	.	.	.
CC[C@H](C)Cc1cn([C@@H](CCCN=C(NC(=O)OC(C)(C)C)NC(=O)OC(C)(C)C)C(=O)NCCCCCCCCCCC(=O)N2CCN(C(=O)OC(C)(C)C)CC2)nn1	-20	.	-2	.	33	9	.	.	.	.	.
COc1ccc(NS(=O)(=O)c2ccc(OC)c(N(C)S(=O)(=O)c3ccc(Cl)cc3)c2)cc1	40	57*	-4	34	74*	26	43	39*	-35	-7	21
Cc1ccc(-c2cn(-c3ccccc3)c3[n+]2CCCS3)cc1	69	55*	28	29	83*!	4	87*	45*	45*	11	39*!
O=C(NC1CCN(Cc2ccccc2)CC1)c1ccc(S(=O)(=O)NCc2ccco2)cc1	23	48*	-25	11	54	12	20	24	-12	6	22
Cc1ccc(CN(C(=O)Cc2cccs2)C(C(=O)NC2CCCC2)c2ccncc2)cc1 (stereo not drawn)	6	-9	-5	18	2	1	.	.	.	.	.
CC(=O)c1c(C)[nH]c(C(=O)OCCCCN2C(=O)c3ccccc3C2=O)c1C	11	53*	16	20	68*	30	66*	32*	16	0	61*
O=C(Cc1ccc(Cl)cc1Cl)Nc1ccncc1	58	50*	8	18	51	20	43	16	22	-2	37
O=C(OC12CCCN(C1)/C(=C/c1cccnc1)C2)c1ccccc1 (stereo not drawn)	.	19	.	25	.	.	.	.	.	.	.
